“And” between values parts separate entries of the source, which are not always exact repeats. Equal values may be shown once. Values without a mark were called inactive. Results filed as inconclusive are left out. A call without a number means that no potency is given here. The source made the active and inactive calls. Unless noted, the call rests on the fitted dose curve; in most records, active means well fitted curve in the direction sought with a large enough effect; inconclusive means small, poorly fitted or top-dose-only effect, or another doubt; inactive means no such curve, though single readings can be large; an effect the other way counts as inactive or inconclusive.
Key:
[1] = Cell Viability - HUV-EC-C (AID 542); further: nearly all actives have a fitted effect of over 35% in size; further: potency means the concentration at half of the fitted maximal effect
Summary of the method: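 HUV-EC-C human vascular endothelial cells, 1000/well, exposed to compound for 40 hr at 37 °C in complete medium. Intracellular ATP was read by CellTiter-Glo luminescence. AC50 came from Hill-equation fits of concentration-response data.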

[2] = Cellular Toxicity (caspase-3) NIH 3T3 (AID 666);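 further: caspase signal read after 16 h compound exposure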
Summary of the method: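 Mouse NIH 3T3 fibroblasts (1000/well) treated 16 h at 37 C; caspase-3/7 activity measured by Caspase-Glo 3/7 luminescence after 20 min. Normalized to DMSO and 100 uM tamoxifen; AC50 from Hill fits.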

[3] = target: Glucocorticoid receptor (Homo sapiens) (UniProt P04150); assay: qHTS assay for small molecule agonists of glucocorticoid receptor signaling (AID 588532; active means well fitted curve in the direction sought with a large enough effect in the signal ratio, with a control signal flat; the % refers to the signal ratio); settings: HeLa MMTV-bla, beta-lactamase ratio, agonist, 18 h; hits give high values; percent of dexamethasone control, DMSO zero
Summary of the method: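 MMTV-bla HeLa, beta-lactamase reporter; medium with 1% charcoal/dextran-stripped FBS; cpds up to 92 uM, 18 h, 37 C; CCF4 readout 460/530 nm; Hill fit → EC50, efficacy vs 0.1 uM dexamethasone = 100%.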

[4] = target: Voltage-gated inwardly rectifying potassium channel KCNH2 (Homo sapiens) (UniProt Q12809); assay: qHTS Assay for Small Molecule Inhibitors of the Human hERG Channel Activity (AID 588834);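 further: top concentration of the series differs between compounds; lower thallium flux fluorescence means stronger hERG block; nearly all actives have a fitted effect of over 50% in size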
Summary of the method: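 Kinetic FDSS fluorescence; U2OS + hERG BacMam (~100 virus particles/cell); FluxOR Tl+ flux; ~10 min cpd; AC50 (Hill).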

[5] = qHTS assay for small molecule activators of the nuclear factor-kappa B (NF-kB) signaling pathway (AID 651749; active means well fitted activation curve with a large enough effect in the signal ratio; the % refers to the signal ratio; further: series mostly up to about 77 µM); settings: NF-kB-bla ME-180 cells, beta-lactamase FRET ratio, 16 h; hits give high values
Summary of the method: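 Screening used 2,000 ME-180 reporter cells per well exposed to pinned compound (23 nL) or DMSO; after 16 hr at 37C, beta-lactamase expression under NF-kB control was assessed through FRET.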

[6] = target: Tumor necrosis factor (Homo sapiens) (UniProt P01375); assay: qHTS assay to identify small molecules that stimulate Tumor Necrosis Factor-alpha (TNF-alpha) secretion (AID 651757; active means well fitted curve in the direction sought with a large enough effect in the signal ratio; the % refers to the signal ratio)
Summary of the method: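 THP-1 cells (3000/well) exposed to compounds 17 hrs at 37 C. Secreted TNF-alpha detected by HTRF with cryptate- and XL665-labeled anti-TNF-alpha antibodies after 3 hr at room temperature.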

[7] = MultiTox-Fluor Cytotoxicity Assay - LYMP1-003 - Dead Cells (AID 961); further: nearly all actives have a fitted effect of over 70% in size; further: potency means the concentration at half of the fitted maximal effect
Summary of the method: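 LYMP1-003 lymphoblastoid, 2500 cells/well, 5 hr settle then 16 hr cpd at 37 C; MultiTox-Fluor reagent 60 min RT; Ex/Em 485/520 dead-cell signal; norm. DMSO = 0%, 15 uM tetraoctylammonium bromide = 100%; Hill AC50.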

[8] = target: Glucocorticoid receptor (Homo sapiens) (UniProt P04150); assay: qHTS assay for small molecule antagonists of glucocorticoid receptor signaling (AID 588533; active means well fitted inhibition curve with a large enough effect in the signal ratio, with a control signal flat, not every such curve was filed as active; the % refers to the signal ratio;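 further: cells stimulated with 2 nM dexamethasone as agonist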)
Summary of the method: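 Antagonist-mode qHTS: compound titrations added to GRE-bla HeLa cells, then dexamethasone 2 nM final; 18 h, 37 C. CCF4 FRET fluorescence normalized to dexamethasone and DMSO; IC50 from Hill fit.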

[9] = target: Peroxisome proliferator-activated receptor delta (Homo sapiens) (UniProt Q03181); assay: qHTS assay for small molecule antagonists of peroxisome proliferator-activated receptor delta signaling (AID 588535; active means well fitted inhibition curve with a large enough effect in the signal ratio, with a control signal flat, not every such curve was filed as active; the % refers to the signal ratio)
Summary of the method: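 Reporter: UAS-bla under PPAR-delta response element, HEK293T host. Medium: 2% charcoal/dextran FBS. Dosing: titration, 18 hrs, 37 C. Detection: CCF4, 2 hrs RT, 405 ex/460 and 530 em.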

[10] = target: Peroxisome proliferator-activated receptor gamma (Homo sapiens) (UniProt P37231); assay: qHTS assay for small molecule agonists of peroxisome proliferator-activated receptor gamma signaling (AID 588536; active means well fitted curve in the direction sought with a large enough effect in the signal ratio, with a control signal flat, not every such curve was filed as active; the % refers to the signal ratio)
Summary of the method: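 Test agents, titrated, stimulated HEK293 UAS-bla cells overnight (16 h, 37 C). Substrate CCF4 was then added for two hours at room temperature before fluorescence reading.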

[11] = qHTS assay for small molecule agonists of the antioxidant response element (ARE) signaling pathway (AID 651741; active means well fitted activation curve with a large enough effect in the signal ratio; the % refers to the signal ratio; further: potency means the concentration at half of the fitted maximal effect)
Summary of the method: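 Compounds in DMSO are pinned onto HepG2 ARE-bla cells (2,000/well) that were preincubated 5 h; plates stay 16 h at 37 C, then beta-lactamase activity is detected with LiveBLAzer B/G substrate by fluorescence.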

[12] = target: Nuclear receptor ROR-gamma (Homo sapiens) (UniProt P51449); assay: qHTS assay for small molecule antagonists of the retinoid-related orphan receptor gamma (ROR-gamma) signaling pathway (AID 651802); further: nearly all actives have a fitted effect of over 60% in size; further: potency means the concentration at half of the fitted maximal effect
Summary of the method: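 CHO cells with TET-inducible ROR-gamma and RORE-luciferase reporter, dosed then doxycycline-induced. After 16 h at 37C, One-Glo luminescence read; decreased signal indicates antagonism.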

[13] = qHTS assay for small molecule antagonists of the retinoid-related orphan receptor gamma (ROR-gamma) signaling pathway - cell viability counter screen (AID 720652; active means well fitted curve in the direction sought with a large enough effect in the repeat runs; an effect the other way counts as inactive or inconclusive;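 further: series mostly up to about 92 µM; compound exposure lasted 16 hr before ATP read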)
Summary of the method: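 CHO cells carrying TET-inducible ROR and RORE-luciferase reporter, plated 5 hr, then dosed with compound plus doxycycline. After 16 hr at 37 C, viability read as intracellular ATP by CellTiter-Glo luminescence.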

[14] = qHTS assay for small molecule activators of the human pregnane X receptor (PXR) signaling pathway (AID 720659; call rule not given here)
[15] = target: Cytochrome P450 3A4 (Homo sapiens) (UniProt P08684); assay: qHTS Assay for Inhibitors and Substrates of Cytochrome P450 3A4 (AID 884); further: nearly all actives have a fitted effect of over 50% in size; further: potency means the concentration at half of the fitted maximal effect
Summary of the method: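 20 nM human CYP3A4 with 25 uM Luciferin-PPXE (at KM) in 200 mM KPO4, preincubated 10 min with compound; NADPH regeneration started a 60 min RT reaction. Luciferin detected by luminescence, normalized to 57 uM ketoconazole as full inhibition.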

[16] = Cell Viability - LYMP2-026 (AID 989); further: nearly all actives have a fitted effect of over 50% in size
Summary of the method: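 Human lymphoblastoid LYMP2-026 cells, 2500/well, exposed to compound 24 h at 37 C in complete medium. Viability as intracellular ATP by CellTiter-Glo luminescence; AC50 from Hill fits of qHTS concentration-response.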

[17] = Cell Viability - LYMP1-002 - Assay at 24 hr (AID 993)
Summary of the method: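 Human lymphoblastoid LYMP1-002 cells (2500/well) treated 24 h at 37 °C; viability as intracellular ATP by CellTiter-Glo luminescence. Tetraoctylammonium bromide as positive control; AC50 from Hill-equation fits of qHTS concentration-response.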

[18] = target: Estrogen receptor (Homo sapiens) (UniProt P03372); assay: qHTS assay for small molecule antagonists of estrogen receptor alpha signaling (AID 588513; active means well fitted curve in the direction sought with a large enough effect in the signal ratio, with a control signal flat, not every such curve was filed as active; the % refers to the signal ratio)
Summary of the method: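 Antagonist mode: inhibition of 0.5 nM 17-beta-estradiol-driven beta-lactamase reporter in HEK 293 ER-alpha-UAS-bla cells, 18 h at 37C, CCF4 readout after 2 h at RT. Normalised to estradiol and DMSO; titration fitted to Hill.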

[19] = target: Estrogen receptor (Homo sapiens) (UniProt P03372); assay: qHTS assay for small molecule agonists of estrogen receptor alpha signaling (AID 588514; calls by dose curve; further: nearly all actives have a fitted effect of over 70% in size)
Summary of the method: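 ER-alpha-UAS-bla GripTite HEK293 cells, 5000/well in 2% charcoal/dextran-stripped FBS medium, treated with compound titrations 18 h at 37 C. CCF4 beta-lactamase read by fluorescence after 2 h RT; normalised to 20 nM 17-beta-estradiol (100%) and DMSO (0%), Hill fit for EC50 and efficacy.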

[20] = target: Vitamin D3 receptor (Homo sapiens) (UniProt P11473); assay: qHTS assay for small molecule agonists of vitamin D receptor signaling (AID 588543; calls by dose curve)
Summary of the method: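 Agonist-mode beta-lactamase reporter: HEK293T VDR-UAS-bla cells in charcoal-stripped 2% FBS, compound series 16 h 37 C, CCF4 2 h RT. EC50 from Hill fit, scaled against DMSO and 50 nM calcitriol control.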

Chain of Glucocorticoid receptor (Homo sapiens) (P04150 whole entry, looked up): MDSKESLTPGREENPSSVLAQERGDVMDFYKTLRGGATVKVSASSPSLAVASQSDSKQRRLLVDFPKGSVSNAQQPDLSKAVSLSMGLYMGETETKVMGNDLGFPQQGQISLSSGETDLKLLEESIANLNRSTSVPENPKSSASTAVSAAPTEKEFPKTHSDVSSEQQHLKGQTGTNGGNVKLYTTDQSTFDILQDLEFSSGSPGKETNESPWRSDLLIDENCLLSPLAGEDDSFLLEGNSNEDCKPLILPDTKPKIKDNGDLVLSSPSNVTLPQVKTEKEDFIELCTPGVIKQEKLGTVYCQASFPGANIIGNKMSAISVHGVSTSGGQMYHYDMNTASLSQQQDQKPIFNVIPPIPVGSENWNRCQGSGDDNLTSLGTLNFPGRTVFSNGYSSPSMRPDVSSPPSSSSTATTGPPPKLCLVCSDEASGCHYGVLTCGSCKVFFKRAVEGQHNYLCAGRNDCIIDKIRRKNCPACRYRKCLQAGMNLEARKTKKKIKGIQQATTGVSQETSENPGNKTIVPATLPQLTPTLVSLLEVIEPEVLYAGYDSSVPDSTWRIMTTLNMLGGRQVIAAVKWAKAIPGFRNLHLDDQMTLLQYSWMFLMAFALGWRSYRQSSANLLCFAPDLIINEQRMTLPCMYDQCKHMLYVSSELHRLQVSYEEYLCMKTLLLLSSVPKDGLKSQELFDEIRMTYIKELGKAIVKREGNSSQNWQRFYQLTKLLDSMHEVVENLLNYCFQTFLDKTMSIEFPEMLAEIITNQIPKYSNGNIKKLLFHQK
Chain of Peroxisome proliferator-activated receptor gamma (Homo sapiens) (P37231 whole entry, looked up): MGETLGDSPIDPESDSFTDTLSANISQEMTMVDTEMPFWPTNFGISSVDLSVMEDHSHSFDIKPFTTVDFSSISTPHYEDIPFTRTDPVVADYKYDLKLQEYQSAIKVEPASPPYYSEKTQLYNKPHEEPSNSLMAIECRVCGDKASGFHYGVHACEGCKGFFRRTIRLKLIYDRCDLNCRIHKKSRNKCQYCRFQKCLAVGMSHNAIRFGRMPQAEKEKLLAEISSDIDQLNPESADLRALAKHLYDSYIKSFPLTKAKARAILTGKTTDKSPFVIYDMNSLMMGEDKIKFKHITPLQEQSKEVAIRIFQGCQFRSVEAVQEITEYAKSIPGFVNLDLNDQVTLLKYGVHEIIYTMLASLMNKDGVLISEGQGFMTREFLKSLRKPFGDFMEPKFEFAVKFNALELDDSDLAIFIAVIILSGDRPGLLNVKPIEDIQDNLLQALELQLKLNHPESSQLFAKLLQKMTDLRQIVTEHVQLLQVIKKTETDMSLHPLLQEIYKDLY
Chain of Vitamin D3 receptor (Homo sapiens) (P11473 whole entry, looked up): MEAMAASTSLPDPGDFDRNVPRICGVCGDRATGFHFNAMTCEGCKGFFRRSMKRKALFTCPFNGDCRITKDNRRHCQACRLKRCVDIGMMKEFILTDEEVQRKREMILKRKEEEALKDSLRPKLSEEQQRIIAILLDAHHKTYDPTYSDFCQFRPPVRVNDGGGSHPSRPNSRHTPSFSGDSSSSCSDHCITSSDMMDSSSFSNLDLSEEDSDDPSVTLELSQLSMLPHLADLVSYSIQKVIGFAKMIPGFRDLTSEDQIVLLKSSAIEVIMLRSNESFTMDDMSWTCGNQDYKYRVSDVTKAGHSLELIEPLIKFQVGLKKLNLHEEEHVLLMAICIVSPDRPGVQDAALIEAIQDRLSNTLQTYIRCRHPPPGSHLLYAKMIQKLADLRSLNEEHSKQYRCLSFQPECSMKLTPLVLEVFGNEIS
Chain of Peroxisome proliferator-activated receptor delta (Homo sapiens) (Q03181 whole entry, looked up): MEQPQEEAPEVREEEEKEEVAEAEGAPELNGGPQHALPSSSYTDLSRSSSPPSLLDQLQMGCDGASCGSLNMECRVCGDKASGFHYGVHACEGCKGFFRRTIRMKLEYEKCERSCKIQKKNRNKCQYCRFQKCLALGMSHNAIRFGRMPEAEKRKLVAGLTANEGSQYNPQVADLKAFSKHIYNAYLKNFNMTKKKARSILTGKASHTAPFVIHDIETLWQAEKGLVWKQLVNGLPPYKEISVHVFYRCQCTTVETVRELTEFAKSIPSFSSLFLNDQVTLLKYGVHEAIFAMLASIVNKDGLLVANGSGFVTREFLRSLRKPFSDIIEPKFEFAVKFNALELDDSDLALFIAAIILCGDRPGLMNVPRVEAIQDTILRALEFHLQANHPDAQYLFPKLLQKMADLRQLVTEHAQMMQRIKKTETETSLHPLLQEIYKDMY
Chain of Estrogen receptor (Homo sapiens) (P03372 whole entry, looked up): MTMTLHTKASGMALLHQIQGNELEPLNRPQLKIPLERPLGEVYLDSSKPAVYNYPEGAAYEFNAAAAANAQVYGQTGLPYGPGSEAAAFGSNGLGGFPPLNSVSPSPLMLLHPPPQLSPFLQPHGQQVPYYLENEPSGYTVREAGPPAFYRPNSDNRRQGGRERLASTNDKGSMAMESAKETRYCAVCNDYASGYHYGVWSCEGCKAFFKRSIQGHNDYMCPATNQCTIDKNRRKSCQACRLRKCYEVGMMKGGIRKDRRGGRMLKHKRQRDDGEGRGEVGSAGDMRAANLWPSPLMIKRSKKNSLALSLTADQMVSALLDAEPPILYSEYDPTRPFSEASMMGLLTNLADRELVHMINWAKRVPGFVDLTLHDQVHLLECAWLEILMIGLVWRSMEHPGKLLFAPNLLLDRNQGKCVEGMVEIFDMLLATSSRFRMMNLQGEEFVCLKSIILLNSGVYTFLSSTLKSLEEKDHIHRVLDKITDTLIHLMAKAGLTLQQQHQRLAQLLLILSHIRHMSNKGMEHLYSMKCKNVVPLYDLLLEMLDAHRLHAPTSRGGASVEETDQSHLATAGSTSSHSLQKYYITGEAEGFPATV
Chain of Voltage-gated inwardly rectifying potassium channel KCNH2 (Homo sapiens) (Q12809 whole entry, looked up): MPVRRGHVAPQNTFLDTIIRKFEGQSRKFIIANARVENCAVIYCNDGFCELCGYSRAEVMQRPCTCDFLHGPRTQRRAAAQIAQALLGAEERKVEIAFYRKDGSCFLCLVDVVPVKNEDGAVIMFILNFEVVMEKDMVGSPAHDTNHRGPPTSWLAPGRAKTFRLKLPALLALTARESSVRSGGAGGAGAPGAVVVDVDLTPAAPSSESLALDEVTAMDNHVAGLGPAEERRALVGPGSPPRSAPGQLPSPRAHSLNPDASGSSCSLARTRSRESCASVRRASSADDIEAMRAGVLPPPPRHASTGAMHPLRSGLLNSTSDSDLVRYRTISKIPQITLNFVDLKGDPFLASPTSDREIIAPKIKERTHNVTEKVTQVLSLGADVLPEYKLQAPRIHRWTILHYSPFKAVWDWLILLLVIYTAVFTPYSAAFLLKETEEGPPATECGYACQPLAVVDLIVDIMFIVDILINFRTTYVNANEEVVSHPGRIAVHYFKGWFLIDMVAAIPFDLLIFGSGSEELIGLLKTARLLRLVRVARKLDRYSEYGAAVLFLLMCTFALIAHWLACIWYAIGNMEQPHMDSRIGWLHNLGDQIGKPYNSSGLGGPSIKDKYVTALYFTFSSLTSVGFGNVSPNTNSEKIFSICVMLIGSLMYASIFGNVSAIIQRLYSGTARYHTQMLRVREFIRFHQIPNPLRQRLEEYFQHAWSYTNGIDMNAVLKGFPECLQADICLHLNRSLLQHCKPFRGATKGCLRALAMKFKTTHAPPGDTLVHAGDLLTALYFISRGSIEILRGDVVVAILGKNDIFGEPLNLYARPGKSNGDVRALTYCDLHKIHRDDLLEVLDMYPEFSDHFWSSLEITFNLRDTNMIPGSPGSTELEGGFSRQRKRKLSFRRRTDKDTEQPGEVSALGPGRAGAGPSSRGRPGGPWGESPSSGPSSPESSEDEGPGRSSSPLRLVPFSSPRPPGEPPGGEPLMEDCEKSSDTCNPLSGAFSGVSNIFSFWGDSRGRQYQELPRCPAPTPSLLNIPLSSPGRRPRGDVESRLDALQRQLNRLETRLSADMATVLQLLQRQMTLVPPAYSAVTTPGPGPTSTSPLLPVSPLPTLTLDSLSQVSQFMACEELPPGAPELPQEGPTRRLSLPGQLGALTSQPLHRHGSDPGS
Chain of Tumor necrosis factor (Homo sapiens) (P01375 whole entry, looked up): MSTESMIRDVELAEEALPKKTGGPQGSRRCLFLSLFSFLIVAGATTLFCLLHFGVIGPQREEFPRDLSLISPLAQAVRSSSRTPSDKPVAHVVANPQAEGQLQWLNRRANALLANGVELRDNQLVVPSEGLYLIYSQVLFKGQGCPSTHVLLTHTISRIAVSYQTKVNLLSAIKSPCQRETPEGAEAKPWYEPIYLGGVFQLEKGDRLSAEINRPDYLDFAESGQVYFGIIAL
Chain of Cytochrome P450 3A4 (Homo sapiens) (P08684 whole entry, looked up): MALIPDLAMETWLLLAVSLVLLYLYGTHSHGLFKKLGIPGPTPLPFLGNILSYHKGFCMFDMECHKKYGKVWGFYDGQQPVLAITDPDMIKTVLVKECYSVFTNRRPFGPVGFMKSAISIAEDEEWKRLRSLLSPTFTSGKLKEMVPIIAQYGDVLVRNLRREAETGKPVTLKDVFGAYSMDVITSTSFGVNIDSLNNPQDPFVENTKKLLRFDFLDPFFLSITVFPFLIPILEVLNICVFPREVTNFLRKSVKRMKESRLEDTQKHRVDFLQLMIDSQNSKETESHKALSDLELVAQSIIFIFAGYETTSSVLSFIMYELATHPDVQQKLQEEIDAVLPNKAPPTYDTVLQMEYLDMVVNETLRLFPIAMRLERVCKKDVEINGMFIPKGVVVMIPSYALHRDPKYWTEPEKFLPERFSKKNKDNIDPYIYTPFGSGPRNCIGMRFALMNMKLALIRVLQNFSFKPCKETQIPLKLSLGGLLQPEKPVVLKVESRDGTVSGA

Row | SMILES | Potency [1] | outcome [2] | activation [3] | Potency [4] | activation [5] | Potency [6] | Potency [7] | Potency [8] | outcome [9] | outcome [10] | Potency [11] | Potency [12] | Potency [13] | outcome [14] | Potency [15] | Potency [16] | Potency [17] | outcome [18] | Potency [19] | Potency [20]
1 | C=C1CC[C@H](O)C/C1=C/C=C1\CCC[C@]2(C)[C@@H]([C@H](C)CCCC(C)C)CC[C@@H]12 | 39.8 µM (active) | inactive | -3.67% | inactive | 1.86% | inactive |  |  |  |  |  |  |  |  |  |  |  |  |  | 
2 | CC(=O)OC1CC(C)OC(C)O1 (stereo unspecified) |  | inactive | 0.225% and -13.7% | inactive | -0.185% and -2.01% | inactive | inactive | inactive | inactive | inactive | 61.1 µM (active) | inactive | inactive | inactive |  |  |  |  |  | 
3 | c1ccc2c(c1)ccc1ccccc12 | inactive | inactive | 3.65% and 10.6% | inactive | -1.69% and -0.971% | inactive | inactive | inactive | inactive | inactive | inactive | inactive | inactive | inactive | inactive | inactive | inactive | inactive | inactive | inactive
4 | CCCCCCN | inactive |  |  | inactive | -0.245% | inactive | inactive |  |  |  |  | inactive | inactive | inactive | inactive |  | inactive | inactive | inactive | inactive
5 | Cc1cccnc1 | inactive |  |  | inactive | -0.701% | inactive | inactive |  |  | inactive | inactive | inactive | inactive | inactive | inactive |  | inactive |  |  | inactive
6 | CCCCC(CC)COC(=O)COc1ccc(Cl)cc1Cl (stereo unspecified) |  | inactive | -3.61% and -5.37% | inactive |  | inactive | inactive | inactive |  | inactive |  |  | inactive | inactive |  |  |  | inactive | inactive | inactive
7 | Nc1cc(C(=O)O)c(O)c(S(=O)(=O)O)c1 |  | inactive | 1.03% | inactive |  |  | inactive | inactive |  | inactive | inactive |  | inactive | inactive | inactive | inactive |  |  |  | inactive
8 | Nc1cnn([C@@H]2O[C@H](CO)[C@@H](O)[C@H]2O)c(=O)n1 | inactive | inactive | -5.2% | inactive |  | inactive | inactive | inactive |  | inactive | inactive | 5.31 µM (active) | inactive | inactive | inactive | inactive | inactive | inactive | inactive | inactive
9 | C=Cc1cccc(C)c1 | inactive | inactive | -2.15% | inactive |  | inactive |  | inactive | inactive | inactive | inactive | inactive | inactive | inactive | inactive | inactive | inactive | inactive | inactive | inactive
10 | COc1ccc(C)cc1N | inactive | inactive | 9.32% | inactive | -0.459% | inactive | inactive | inactive | inactive | inactive | inactive | inactive | inactive | inactive |  | inactive | inactive | inactive | inactive | inactive
11 | CC(/C=C/C=C(C)/C=C/C(=O)O)=C\C=C\C=C(C)\C=C\C=C(C)\C=C\C(=O)O |  |  | 1.99% | inactive | -1.49% |  | inactive | inactive |  |  | 37.6 µM (active) | inactive |  | inactive | inactive | inactive |  | inactive | inactive | inactive
12 | Brc1cc(Oc2cc(Br)c(Br)c(Br)c2Br)c(Br)c(Br)c1Br |  | inactive | -9.25% and -1.53% | inactive | 2.9% and 0.823% | inactive |  | inactive | inactive |  | inactive | inactive | inactive |  | inactive | inactive |  |  |  | 
13 | c1ccc2ncccc2c1 | inactive | inactive | -12.1% | inactive |  | inactive | inactive | inactive | inactive | inactive | inactive | inactive | inactive | inactive |  | inactive | inactive | inactive | inactive | 
14 | Nc1ccccc1O | inactive |  | 7.62% | inactive |  |  |  |  | inactive | inactive | 13.3 µM (active) |  | inactive |  | inactive |  | inactive | inactive | inactive | inactive
15 | Oc1c(Cl)cc(Cl)c(Cl)c1Cl | inactive |  | 5.94% | inactive | -0.537% and 2.41% | inactive | inactive | inactive | inactive | inactive | 33.5 µM (active) | 33.5 µM (active) | inactive |  | inactive | inactive |  |  |  | inactive
16 | CCCCOC(=O)COc1ccc(Cl)cc1Cl |  | inactive |  |  | 1.36% and -1.12% | inactive |  |  |  | inactive | inactive | inactive | inactive | inactive | inactive | inactive | inactive |  |  | inactive
17 | CC/C=C/C/C=C/C/C=C/CCCCCCCC(=O)OCC | inactive | inactive | -2.85% |  | -1.38% | inactive | 50.1 µM (active) | inactive |  | inactive | 59.6 µM (active) | inactive |  |  | 10 µM (active) |  |  |  |  | 

— PubChem BioAssay (NCATS)
